KB-3-1 cytotox: kills parental KB-3-1 adenocarcinoma cells; KB-3-1 viability, CellTiter-Glo ATP luminescence, 72 h; Potency, µM (series often up to 46.1 µM), usual class: cytotoxic; actives 1.4% (n = 400,000); also: % is scaled to controls: 0 for no effect and ±100 for the full control effect; nearly all actives have a fitted effect of over 60% in size
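Cytotoxicity measured as CellTiter-Glo luminescence after 72 h at 37 C. Compound titrations were pinned onto drug-naive KB-3-1 parental adenocarcinoma cells grown in DMEM with 10% FBS, and normalized data fitted to concentration-response curves.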
KB-V1 cytotox: kills drug-selected multidrug resistant KB-V1 cells; Potency, µM (top dose mostly 46.1 µM), actives largely listed as cytotoxic; AID 1347076; actives 3.4% (n = 400,000); KB-V1 MDR cells viability, CellTiter-Glo, 72 h; also: % is scaled to controls: 0 for no effect and ±100 for the full control effect; nearly all actives have a fitted effect of over 60% in size
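KB-V1, DMEM (no phenol red) + 10% FBS; cpd pin-transferred, titration series; 72 h, 37 degrees C; CellTiter-Glo, luminescence. Data normalized, curve-fit.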
HT1080-NT tox: kills 2HG-producing HT-1080-NT fibrosarcoma cells | HT-1080-NT fibrosarcoma viability, CellTiter-Glo ATP luminescence, 48 h | Potency, µM (top dose mostly 46.1 µM), for inactives: at the highest dose activity, negative = less viability, actives largely listed as cytotoxic | actives 1.6% (n = 360,000) | AID 686970;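 also: NT is the 2HG producing partner of a matched IDH1 knockdown line; 0% = DMSO-treated cells and -100% = media-only wells without cells; nearly all actives have a fitted effect of over 55% in size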
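Compounds were tested in concentration-response format on HT-1080-NT cells for 48 hours at 37 degrees C. Cell viability came from CellTiter-Glo luminescence; curves were classified by r2, response magnitude and activity.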
HepG2 tox: kills HepG2 cells in TGF-b inhibitor counter-screen; HepG2 CAGA-GFP viability, ATP luminescence, 18 h; Potency, µM (series often up to 46.1 µM), for inactives: top-dose activity change, negative = cytotoxicity, most hits filed as cytotoxic; actives 0.76% (n = 410,000); AID 588856
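CellTiter-Glo luminescence gave cytotoxicity after 18 hours at 37 degrees C. The cells were HepG2 CAGA-GFP in 1% FBS DMEM, stimulated with 500 pg/mL TGF-beta after compound addition. %Activity was normalised to no-cell wells (complete cell-killing) and DMSO (no toxicity), and curves were fitted and classified.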
TGFb SMAD3 inh: TGF-b pathway inhibition | HepG2 CAGA-GFP TGF-b/SMAD3 reporter, GFP fluorescence, 18 h; TGF-beta stimulated, 500 pg/mL final | Potency, µM (top dose mostly 46.1 µM), inactives show at the highest dose activity, negative = inhibition, usual class: inhibitors | actives 1.2% (n = 410,000) | AID 588855; also: % is scaled to controls: 0 for no effect and ±100 for the full control effect; nearly all actives have a fitted effect of over 65% in size
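Inhibition was scored as loss of TGF-beta-induced (500 pg/mL final, 18 hours, 37 degrees C) GFP in HEPG2 cells carrying a CAGA-GFP reporter, in DMEM with 1% FBS. Well GFP was summed per cell; Activity was normalised to unstimulated and stimulated DMSO wells, then concentration-response fitting.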
HT1080 IDH1KD tx: kills HT-1080 cells with IDH1 knockdown; HT-1080 IDH1 knockdown viability, ATP luminescence, 48 h; Potency, µM (top dose mostly 46.1 µM), for inactives: at the highest dose activity, negative = toxicity, hits mostly cytotoxic; actives 2% (n = 360,000); AID 686971;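 also: 0% = DMSO wells and -100% = cell-free medium wells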
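Using the IDH1-knockdown HT-1080 line run in the same batch and compound series as the NT line, viability after 48 h at 37 °C was determined by CellTiter-Glo luminescence and expressed as % activity.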
* hit, by the source's call; [ ] = remark or other dose. Shown are actives, neighbours in structure and some others; about 6.6% of the full set was active somewhere. Calls follow the shape of the dose curve; as a rule, active = well fitted curve in the direction sought with a large enough effect; inconclusive = small, poorly fitted or top-dose-only effect, or another doubt; inactive = no such curve, though single readings can be large; an effect the other way counts as inactive or inconclusive. Potency is read from the fitted curve at half-maximal effect.

What do the screens show for `CCC1=Nc2cc(C(=O)NCCCN3CCOCC3)ccc2Sc2ccccc21`?
KB-3-1 cytotox: inactive; KB-V1 cytotox: inactive; HT1080-NT tox: -26%; HepG2 tox: -12%; TGFb SMAD3 inh: -12%; HT1080 IDH1KD tx: inconclusive

How did COc1ccc(-c2cn3nc(N4CCCC(C(=O)Nc5ccccc5OC)C4)sc3n2)cc1 (centres undefined) do in these assays?
KB-3-1 cytotox: inactive; KB-V1 cytotox: inactive; HepG2 tox: -6%; TGFb SMAD3 inh: inconclusive

How did CCOC(=O)c1c(NC(=O)CN2C(=O)NC3(CCCCC3C)C2=O)sc(C)c1C (centres undefined) do in these assays?
KB-3-1 cytotox: inactive; KB-V1 cytotox: inconclusive; HT1080-NT tox: -10%; HepG2 tox: -18%; TGFb SMAD3 inh: 4%; HT1080 IDH1KD tx: -5%

Results for COc1ccc(C(=O)Nc2cc(-c3nc4ccccc4s3)ccc2OC)cc1 ?
KB-3-1 cytotox: inconclusive; KB-V1 cytotox: inactive; HepG2 tox: -6%; TGFb SMAD3 inh: -1%

How did CN(C)c1nc2c(c(=O)[nH]c(=O)n2C)n1Cc1ccccc1Br do in these assays?
KB-3-1 cytotox: inconclusive; KB-V1 cytotox: 21µM*; HT1080-NT tox: 1%; HepG2 tox: 1%; TGFb SMAD3 inh: 21%; HT1080 IDH1KD tx: -3%

How did C#CCOCCOCCOCCNc1nc(N2CCOCC2)nc(N2CCN(C(=O)CCCCCCCCCCNC(=O)[C@@H]([C@H](C)O)n3cc(C)nn3)CC2)n1 do in these assays?
KB-3-1 cytotox: inactive; KB-V1 cytotox: inactive; HT1080-NT tox: -8%; HepG2 tox: -13%; TGFb SMAD3 inh: -8%; HT1080 IDH1KD tx: 1%

How did Cc1ccc(Cl)cc1N1CCN(C(=O)C2CCN(S(=O)(=O)Cc3ccccc3)CC2)CC1 do in these assays?
KB-3-1 cytotox: inactive; KB-V1 cytotox: inactive; HepG2 tox: -20%; TGFb SMAD3 inh: -24%

How did COc1cc(C(=O)NCCOc2cc(C)ccc2C(C)C)cc(OC)c1OC do in these assays?
KB-3-1 cytotox: inconclusive; KB-V1 cytotox: 16µM*; HT1080-NT tox: inconclusive; HepG2 tox: -13%; TGFb SMAD3 inh: inconclusive; HT1080 IDH1KD tx: inconclusive

What do the screens show for `O=C(CN1c2ccccc2Sc2ccccc21)NNC(=O)Nc1ccc(Cl)c(Cl)c1`?
KB-3-1 cytotox: inactive; KB-V1 cytotox: inactive; HT1080-NT tox: 21µM*; HepG2 tox: 13µM*; TGFb SMAD3 inh: inconclusive; HT1080 IDH1KD tx: inconclusive

Results for CC(C)Cn1c(=O)c2ccccc2n2c(SCC(=O)N3c4ccccc4CC3C)nnc12 (centres undefined) ?
KB-3-1 cytotox: inactive; KB-V1 cytotox: 1.8µM*; HT1080-NT tox: 2%; HepG2 tox: -6%; TGFb SMAD3 inh: -6%; HT1080 IDH1KD tx: -3%

What do the screens show for `COc1ccc(-c2cc(-c3cccs3)c(C#N)c(SCC(=O)NCc3ccco3)n2)cc1`?
KB-3-1 cytotox: inconclusive; KB-V1 cytotox: inconclusive; HT1080-NT tox: 2.9µM*; HepG2 tox: -2%; TGFb SMAD3 inh: 0%; HT1080 IDH1KD tx: 2.3µM*

Results for COc1ccc2c(C)c(Cl)c(=O)oc2c1 ?
KB-3-1 cytotox: inactive; KB-V1 cytotox: inactive; HT1080-NT tox: 8%; HepG2 tox: 0%; TGFb SMAD3 inh: -1%; HT1080 IDH1KD tx: 14%

What do the screens show for `Cc1ccc(CNc2cc(C)nc3nc(-c4cccc(C)c4)nn23)cc1`?
KB-3-1 cytotox: inactive; KB-V1 cytotox: inconclusive; HepG2 tox: -18%; TGFb SMAD3 inh: inconclusive

Results for COc1ccc(C2=NN(C(C)=O)C(c3cn(-c4ccccc4)nc3-c3cccs3)C2)cc1 (centres undefined) ?
KB-3-1 cytotox: inactive; KB-V1 cytotox: inactive; HepG2 tox: -12%; TGFb SMAD3 inh: 24%

What do the screens show for `Cc1c(CCC(=O)NCCCn2ccnc2)c(=O)oc2c(C)c3occ(C(C)(C)C)c3cc12`?
KB-3-1 cytotox: inactive; KB-V1 cytotox: inactive; HT1080-NT tox: inconclusive; HepG2 tox: -25%; TGFb SMAD3 inh: inconclusive; HT1080 IDH1KD tx: 18µM*

What do the screens show for `Cn1c(=O)c2c(nc(NCCO)n2CCc2ccccc2)n(C)c1=O`?
KB-3-1 cytotox: 21µM*; KB-V1 cytotox: inactive; HT1080-NT tox: -27%; HepG2 tox: -33%; TGFb SMAD3 inh: -8%; HT1080 IDH1KD tx: 4%

How did Cc1ccc(NC(=O)C(Cc2ccccc2)n2cccc2)cc1C (centres undefined) do in these assays?
HepG2 tox: -38%; TGFb SMAD3 inh: -46%

How did COc1ccc(OC)c(NC(=O)c2cc3c(=O)n4cccc(C)c4nc3n2C)c1 do in these assays?
HepG2 tox: -16%; TGFb SMAD3 inh: -6%

What do the screens show for `CCOc1ccc(Nc2oc(/C=C/c3cc(OC)c(OC)c(OC)c3)nc2C#N)cc1`?
HepG2 tox: 0%; TGFb SMAD3 inh: 2%

What do the screens show for `COc1cccc(-n2nnc3c(=O)n(Cc4ccc(Cl)cc4)cnc32)c1`?
KB-3-1 cytotox: inactive; KB-V1 cytotox: 15µM*; HT1080-NT tox: 13%; HepG2 tox: -6%; TGFb SMAD3 inh: 7%; HT1080 IDH1KD tx: 6%

What do the screens show for `OCCN1CCN(c2ncnc3sc(-c4ccccc4)cc23)CC1`?
KB-3-1 cytotox: inactive; KB-V1 cytotox: inactive; HT1080-NT tox: 18µM*; HepG2 tox: -4%; TGFb SMAD3 inh: -4%; HT1080 IDH1KD tx: inconclusive

What do the screens show for `Cc1ccc([N+](=O)[O-])cc1N=Nc1c(-c2ccc([N+](=O)[O-])cc2)[nH]n(C(N)=S)c1=O`?
KB-3-1 cytotox: inactive; KB-V1 cytotox: inconclusive; HT1080-NT tox: inconclusive; HepG2 tox: -34%; TGFb SMAD3 inh: 2.8µM*; HT1080 IDH1KD tx: inconclusive

What do the screens show for `COc1ccccc1/C=N/NC(=O)c1cc2c(OC)c(OC)ccc2[nH]1`?
KB-3-1 cytotox: inconclusive; KB-V1 cytotox: inconclusive; HT1080-NT tox: 7.3µM*; HepG2 tox: -2%; TGFb SMAD3 inh: -10%; HT1080 IDH1KD tx: 4.1µM*

Results for CCCC(=O)Nc1nc(C)c(-c2csc(Nc3ccccc3OC)n2)s1 ?
KB-3-1 cytotox: inactive; KB-V1 cytotox: inactive; HT1080-NT tox: -5%; HepG2 tox: -2%; TGFb SMAD3 inh: 1%; HT1080 IDH1KD tx: -9%

Results for COc1ccc(C(=O)c2c(C(F)(F)F)oc3c2C(=O)c2ccccc2C3=O)cc1 ?
KB-3-1 cytotox: inconclusive; KB-V1 cytotox: inconclusive; HT1080-NT tox: 7.3µM*; HepG2 tox: 1.1µM*; TGFb SMAD3 inh: inconclusive; HT1080 IDH1KD tx: 6.5µM*

What do the screens show for `Cc1c(/C=N/Nc2nc3ccccc3[nH]2)c2ccccc2n1C`?
KB-3-1 cytotox: inconclusive; KB-V1 cytotox: inconclusive; HT1080-NT tox: 21µM*; HepG2 tox: -32%; TGFb SMAD3 inh: inconclusive; HT1080 IDH1KD tx: inconclusive

Screens: PubChem, National Center for Advancing Translational Sciences (NCATS)
